Data published in ChEMBL document CHEMBL5308504, “Tm Shift (DSF) assay results for EUbOPEN Chemogenomics Library” (2023).
“And” between values parts separate entries of the source, which are not always exact repeats. Equal entries are not always repeated.

Experiments:
[1] = molecular target: Bromodomain-containing protein 4 (Homo sapiens) (UniProt O60885); conditions: Compound concentration 20.0 uM, Protein concentration 2.0 uM, Result type QC Liability
[2] = molecular target: T1, Transcription intermediary factor 1-alpha (Homo sapiens) (UniProt O15164); conditions: Compound concentration 20.0 uM, Protein concentration 2.0 uM, Result type QC Liability
T1 sequence (whole entry): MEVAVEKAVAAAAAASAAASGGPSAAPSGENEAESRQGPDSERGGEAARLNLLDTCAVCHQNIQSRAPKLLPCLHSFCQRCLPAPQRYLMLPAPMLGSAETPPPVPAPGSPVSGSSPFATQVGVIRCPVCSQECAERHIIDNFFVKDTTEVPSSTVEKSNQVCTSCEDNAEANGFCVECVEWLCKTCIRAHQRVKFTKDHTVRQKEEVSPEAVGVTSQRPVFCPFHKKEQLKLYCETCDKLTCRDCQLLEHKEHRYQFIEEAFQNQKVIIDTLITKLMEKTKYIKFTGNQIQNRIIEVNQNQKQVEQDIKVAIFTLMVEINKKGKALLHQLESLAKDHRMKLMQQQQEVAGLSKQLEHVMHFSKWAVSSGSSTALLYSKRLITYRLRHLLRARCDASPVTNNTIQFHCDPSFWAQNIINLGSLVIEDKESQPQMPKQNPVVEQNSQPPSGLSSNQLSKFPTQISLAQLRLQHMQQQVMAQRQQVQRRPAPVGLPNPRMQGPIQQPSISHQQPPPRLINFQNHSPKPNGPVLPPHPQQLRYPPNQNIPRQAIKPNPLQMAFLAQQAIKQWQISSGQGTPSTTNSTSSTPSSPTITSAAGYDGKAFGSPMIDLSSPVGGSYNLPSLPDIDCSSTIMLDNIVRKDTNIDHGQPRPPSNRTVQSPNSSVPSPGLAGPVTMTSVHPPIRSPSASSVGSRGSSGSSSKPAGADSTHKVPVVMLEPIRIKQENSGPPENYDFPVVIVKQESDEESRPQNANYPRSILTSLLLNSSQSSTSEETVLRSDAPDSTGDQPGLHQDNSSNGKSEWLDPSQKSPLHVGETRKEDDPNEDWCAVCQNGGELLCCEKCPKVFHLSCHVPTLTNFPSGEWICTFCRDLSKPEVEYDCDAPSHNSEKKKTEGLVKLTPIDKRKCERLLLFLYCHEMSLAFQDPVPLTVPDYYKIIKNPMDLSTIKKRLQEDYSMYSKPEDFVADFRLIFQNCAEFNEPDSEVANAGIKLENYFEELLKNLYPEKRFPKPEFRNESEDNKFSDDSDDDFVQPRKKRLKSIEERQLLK

SMILES | ΔTm [1] | ΔTm [2]
CC(C)(C#Cc1ccc(NC(=O)COc2ccccc2C(=O)c2ccccc2)c(Cl)c1)C(=O)O | 0.63 °C | 0.79 °C
Cc1cc(OCc2nc3ccccc3s2)ccc1NC(=O)Nc1ccc(Cl)c(Cl)c1 | 0.28 °C | -0.82 °C
Cc1c(N2CCNCC2)nc2ccc(Br)cc2c1C(=O)NC[C@H](CCC(=O)O)c1ccccc1Cl | -1.62 °C | -1.51 °C
Cc1ccc(-n2nc(C(C)(C)C)cc2NC(=O)Nc2ccc(OCCN3CCOCC3)c3ccccc23)cc1 | 0 °C and -1.27 °C | -0.19 °C and -3.17 °C
Fc1ccc(-c2nc(-c3ccc4ccccc4c3F)[nH]c2-c2ccncc2)cc1 | -0.46 °C | -0.4 °C
Cc1cc(CN)cc(C)c1-c1ncn(C)c1-c1ccnc2cc(F)ccc12 | -0.64 °C | 0.17 °C
C[S+](C)[O-] | 0 °C (2×) and -2.05 °C | 0 °C (2×) and -2.19 °C
O=c1cc(C2CCNCC2)n2nc3cccc(Cl)c3c2[nH]1 | -0.48 °C | 0.25 °C
O=C(O)CCC/C=C\C[C@@H]1[C@@H](/C=C/[C@@H](O)COc2cccc(C(F)(F)F)c2)[C@H](O)C[C@@H]1O | -0.49 °C | -0.79 °C
CC(=O)c1c(C)c2cnc(Nc3ccc(N4CCN(CCOCCOCCOCCNC(=O)COc5cccc6c5C(=O)N(C5CCC(=O)NC5=O)C6=O)CC4)cn3)nc2n(C2CCCC2)c1=O (stereo not given) | -1.51 °C | 0.27 °C
C[C@@H]1COCCN1c1cc(=O)n2c(n1)N(Cc1cncc(Cl)c1)[C@H](C(F)(F)F)CC2 | -0.07 °C | -0.61 °C
N#Cc1ccc(C#CC[C@@H](C#N)NC(=O)[C@H]2CCCCN2)cc1F | -1.11 °C | 0.64 °C
C=C(F)C(=O)N1CCN(c2nc(OC[C@@H]3CCCN3C)nc3c2CCN(c2cccc4cccc(Cl)c24)C3)C[C@@H]1CC#N | 0.05 °C | -0.78 °C
Cn1ncc(NC(=O)c2nc(-c3c(F)cccc3F)sc2N)c1N1CC[C@@H](N)[C@H](F)CC1 | -1.02 °C | -1.63 °C
CN1C(=O)Cc2ccc(-c3ccc(C[C@@H](C#N)NC(=O)[C@H]4N[C@@H]5CC[C@H]4C5)c(F)c3)cc21 | 0.1 °C | 0.42 °C
COc1cc2nc([C@@H]3CCCS(=O)(=O)C3)n(C)c2cc1NC(=O)c1cccc(C(C)(F)F)n1 | 0.39 °C | 0.7 °C
COc1ccc(-c2c(-c3ccccc3)oc3ncnc(O[C@H](C)CCCCC(=O)O)c23)cc1 | -0.98 °C | -1.53 °C
NCC1CCC(CNc2nc(NCc3ccccc3OC(F)(F)F)ncc2[N+](=O)[O-])CC1 (stereo not given) | -3.36 °C | -1.36 °C
c1ccc(C(OC2CCN(CCCc3nnn[nH]3)CC2)c2ccccc2)cc1 | -1 °C | -0.6 °C
CCS(=O)(=O)c1cc2cc(C[C@@](O)(CC(C)(C)c3ccc(F)cc3C(N)=O)C(F)(F)F)[nH]c2cn1 | 0.67 °C and -0.3 °C | 0.3 °C and -2.64 °C
O=C(O)[C@]1(Cc2cccc(Nc3nccs3)n2)CC[C@@H](Oc2cccc(Cl)c2F)CC1 | 0 °C | -1.24 °C
O=C(Nc1ccc(N2CCC(C(=O)N3CCOCC3)CC2)cc1)c1cnc(Oc2ccccc2)nc1 | -0.8 °C | -0.59 °C
CN(C(=O)c1cnn2cccnc12)c1cc2c(cc1N1CCOCC1)C(=O)N(C[C@@H](F)C(C)(C)O)C2 | 0.93 °C | -2.51 °C
CCO[C@H](COc1ccc(C(F)(F)F)cc1)CSc1ccc(OCC(=O)O)c(C)c1 | -2.72 °C | -3.26 °C
CC(F)(F)CN1C(=O)c2[nH]nc(-c3cccc4[nH]c(=O)oc34)c2C1c1ccc(Oc2cc(C(F)(F)F)cc(C(F)(F)F)c2)cc1 (stereo not given) | -1.07 °C | -1.2 °C
